Source: PubChem BioAssay
HEK cytotox = cytotoxic compounds in HEK 293 cells; HEK 293 viability, ATP luminescence (CellTiter-Glo), 48-72 h; Potency, µM (highest dose often 115 µM), for the others: at the highest dose activity change, negative = cytotoxicity, most hits filed as inhibitors; 94,000 tested, 6.6% active; AID 1345083; active = well fitted curve in the direction sought with a large enough effect; inconclusive = small, poorly fitted or top-dose-only effect, or another doubt; inactive = no such curve, though single readings can be large; an effect the other way counts as inactive or inconclusive; note: % is set by controls: 0 for no effect and ±100 for the full control effect; nearly all actives have a fitted effect of over 60% in size
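HEK 293 seeded at 250 cells/well receive compound via pintool. After 48 or 72 hr at 37 degree Celsius, 5% CO2 and 95% humidity, CellTiter-Glo is dispensed and luminescence read following 10 min at room temperature.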
Luciferase inh = Photinus pyralis luciferase inhibition. AID 1347043. Potency, µM (series often up to 115 µM), actives largely listed as inhibitors. 76,000 tested, 2.5% active. purified P. pyralis luciferase, luminescence, biochemical. P08659; active = well fitted curve in the direction sought with a large enough effect; inconclusive = small, poorly fitted or top-dose-only effect, or another doubt; inactive = no such curve, though single readings can be large; an effect the other way counts as inactive or inconclusive; note: % is set by controls: 0 for no effect and ±100 for the full control effect; nearly all actives have a fitted effect of over 65% in size
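Inhibitors were tested against purified firefly luciferase in a biochemical, low-substrate format (both substrates at 10uM) and luminescence measured with a CCD imager.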
3T3 cytotox = cytotoxic compounds in NIH 3T3 cells; NIH 3T3 viability, CellTiter-Glo ATP luminescence, 48-72 h; Potency, µM (top dose mostly 96.7 µM), for the others: at the top dose activity change, negative = cytotoxicity, most hits filed as inhibitors; 94,000 tested, 4.3% active; AID 1345082; active = well fitted curve in the direction sought with a large enough effect; inconclusive = small, poorly fitted or top-dose-only effect, or another doubt; inactive = no such curve, though single readings can be large; an effect the other way counts as inactive or inconclusive; note: % is set by controls: 0 for no effect and ±100 for the full control effect; nearly all actives have a fitted effect of over 55% in size
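Cells were seeded at 400 per well, treated with pin-transferred compound, and kept 48 or 72 hr at 37 °C before CellTiter-Glo addition and luminescence imaging of cellular ATP.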
NPR1 antag = human Npr1 receptor antagonism. Potency, µM (series often up to 46.3 µM), inactives show at the highest dose activity change, negative = inhibition, hits mostly inhibitors. P16066. AID 1347048. HEK293 hNpr1 GloSensor cGMP, ANP-stimulated luminescence. 76,000 tested, 1.6% active; note: % is set by controls: 0 for no effect and ±100 for the full control effect; nearly all actives have a fitted effect of over 60% in size
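HEK293 cells stably expressing human Npr1 and cGMP GloSensor pGS-40F, loaded 2 h with 2% GloSensor reagent, given compound 30 min at room temperature. Luminescence read before and 20 min after 0.1 nM hNppA.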
NPR1 antag cnf = hNpr1 antagonism, confirmation assay | HEK293 hNpr1 cGMP GloSensor luminescence, ANP-stimulated | shares compounds with NPR1 antag | Potency, µM (titrated, usually from 57.6 µM), inactives show at the top dose activity change, negative = inhibition, usual class: inhibitors | AID 1347044 | 1,400 tested, 76% active; note: nearly all actives have a fitted effect of over 70% in size
NPR2 antag = antagonizes human Npr2, subtype selectivity check; Potency, µM (titrated, usually from 57.6 µM), for inactives: top-dose activity change, negative = inhibition, usual class: inhibitors; HEK293 hNpr2 GloSensor cGMP luminescence, CNP-stimulated; AID 1347046; shares compounds with NPR1 antag; 1,400 tested, 67% active; note: nearly all actives have a fitted effect of over 70% in size
FLuc inh counter = FLuc enzyme inhibition, Npr1 counter-screen. shares compounds with NPR1 antag. purified FLuc enzyme, luminescence, Km substrate. Potency, µM (highest dose often 57.6 µM), for the others: at the highest dose activity change, negative = inhibition, hits mostly inhibitors. 1,400 tested, 0.7% active. AID 1347047; active = well fitted curve in the direction sought with a large enough effect; inconclusive = small, poorly fitted or top-dose-only effect, or another doubt; inactive = no such curve, though single readings can be large; an effect the other way counts as inactive or inconclusive; note: 0% is about no effect
GloSensor cGMP = control cell line activity, Npr1 antagonist counter-screen; shares compounds with NPR1 antag; Potency, µM (top dose mostly 57.6 µM), for inactives: at the top dose activity change, negative = inhibition, hits mostly inhibitors; 1,400 tested, 69% active; HEK293 GloSensor cGMP, SNP-stimulated, luminescence; note: % is set by controls: 0 for no effect and ±100 for the full control effect; nearly all actives have a fitted effect of over 70% in size
Starred values were filed as active, the others as inactive; i = inactive; ? = inconclusive; nt = no result shown; [ ] = remark or other dose. Only some compounds are listed: those with a hit (about 11% of all), similar ones and a draw of the others. Unless noted, calls come from the whole dose curve. Potency is the fitted concentration of half-maximal effect.

SMILES | HEK cytotox | Luciferase inh | 3T3 cytotox | NPR1 antag | NPR1 antag cnf | NPR2 antag | FLuc inh counter | GloSensor cGMP
C#CCNC(=O)c1cc(-c2ccccc2OC)c2nncn2n1 | -17%[172 µM] | nt | -26%[138 µM] | nt | nt | nt | nt | nt
CCCc1ccc(S(=O)(=O)NC2CCN(c3ccc(=O)n(CC4CC4)n3)CC2)cc1 | ? | i | ? | 10µM* | 12µM* | 15µM* | -1% | 14µM*
COc1ccc(Nc2ccnc(N3CCC(NC(=O)c4ccc(C)cc4)CC3)n2)cc1 | ? | nt | -30% | nt | nt | nt | nt | nt
O=C1CCC2(CCN1Cc1ccccc1)CCN(S(=O)(=O)c1cccs1)CC2 | ? | i | ? | ? | ? | -28% | 0% | ?
CN(C(=O)c1ccc2cccc(F)c2n1)C1CCCN(CCCc2ccccc2)C1 (centres undefined) | ? | i | ? | 15% | nt | nt | nt | nt
O=C(C1=NO[C@@H]2CN(c3ccc(OC(F)(F)F)cc3)C[C@H]12)N1CCOCC1 | ? | i | ? | -14%[70.6 µM] | nt | nt | nt | nt
COc1ccc(-c2noc(CC3CCN(C(=O)CCc4cccc(OC)c4)CC3)n2)cc1 | ? | i | ? | 13µM* | 22µM* | 22µM* | 0% | 17µM*
COc1ccc(Nc2cnc3ccc(-c4cccc(CO)c4)nn23)cc1OC | ? | ? | ? | -15%[70.6 µM] | nt | nt | nt | nt
COc1ccc(CN2C(=O)[C@@H]3C[C@@H](CN3C3CCCC3)Oc3ccccc32)cc1 | ? | i | ? | ? | -23%[86.2 µM] | ? | -5%[86.2 µM] | -5%[86.2 µM]
Cc1cc(NC(=O)C(C)(C)Oc2nn(CCOc3ccccc3)c3ccccc23)n(C)n1 | ? | i | ? | 25µM* | 35µM* | 35µM* | 2%[86.2 µM] | 31µM*
COc1ccc(CCC(=O)N2CCC(Cc3nc(-c4ccccc4)no3)CC2)cc1 | 35µM* | i | ? | 10µM* | 12µM* | 15µM* | 2% | 12µM*
CCCC(=O)Nc1ccc2c(N3CCOCC3)ncnc2c1 | -14% | i | ? | 4% | nt | nt | nt | nt
O=C(CCC1CCCN(S(=O)(=O)c2cccc(F)c2)C1)NCC1CC1 (centres undefined) | -31% | i | -24% | -30% | nt | nt | nt | nt
COC(=O)c1ccc(NC(=O)N2CC(Oc3cccc(-c4nc(C)no4)c3)C2)cc1 | ? | i | ? | 13µM* | 24µM* | 24µM* | -1% | 24µM*
C=CCN(C)C(=O)CC1COc2ccc(C(=O)N(C)C)cc2N1C (centres undefined) | -9% | i | -12% | 5% | -6% | -7% | 2% | -7%
CC(C)CCN1C(=O)N(CCCc2ccncc2)C(=O)C12CCN(CC1=CC[C@H]3C[C@@H]1C3(C)C)CC2 | 8% | i | 2% | -9% | nt | nt | nt | nt
CC(C)c1nncn1C1CCN(S(=O)(=O)c2cccc(Cl)c2)CC1 | -21% | i | -24% | ? | ? | ? | 0% | 24µM*
CNC(=O)c1cc(C2CC2)nc2c1c(C1CCCN1[S+](=O)([O-])c1c(C)noc1C)nn2C (centres undefined) | -30% | nt | ? | nt | nt | nt | nt | nt
CC(=O)c1c(C)nn(CC(=O)N2CCn3nc(Cc4ccccc4)cc3C2)c1C | ? | i | -34% | 11µM* | 22µM* | 19µM* | -1% | 14µM*
Cc1ncoc1C(=O)N1CC(c2noc(C3CCCN3CC3CC3)n2)C1 (centres undefined) | -2% | i | -7% | 1% | nt | nt | nt | nt
Cc1cccc(OCC(=O)N2CCC(Cc3nc(-c4cnccn4)no3)CC2)c1 | -23% | i | ? | -3% | nt | nt | nt | nt
CC(C)N(Cc1cn(Cc2ccccc2)nc1-c1cc2ccccc2o1)CC1CCC(=O)N1 (centres undefined) | 2% | i | -6% | 0% | nt | nt | nt | nt
COc1cccc(CC(=O)N2CCC(n3cc(-c4nc(-c5ccccc5)no4)nn3)CC2)c1 | 32µM* | i | ? | 10µM* | 11µM* | 11µM* | -23% | 12µM*
O=C(O)[C@H]1C[C@]2(CCCCNC2=O)N(C(=O)c2ccccc2)[C@H]1c1ccccc1 | -14% | nt | ? | nt | nt | nt | nt | nt
COc1ccc(NC(=O)c2cccc3c2CCN3C(=O)c2ccc(F)cc2)c(OC)c1 | 32µM* | i | ? | 18µM* | 24µM* | 24µM* | -12% | 22µM*
SMILES | HEK cytotox | Luciferase inh | 3T3 cytotox | NPR1 antag | NPR1 antag cnf | NPR2 antag | FLuc inh counter | GloSensor cGMP
CCCc1cc(CN(C)c2nc(CCN)nc3sc(C)c(C)c23)[nH]n1 | 35µM* | i | ? | -24% | -25% | ? | 6% | 2%
O=C(N[C@H]1CO[C@H]2[C@@H]1OC[C@@H]2n1nnnc1Oc1ccccc1)c1ccc(C(F)(F)F)cc1 | ? | i | ? | 10µM* | 11µM* | 12µM* | -1% | 9.7µM*
CCC(Cn1cnc(-c2ccccc2)c1-c1ccc(C#N)cc1)N1CCN(C)CC1 (centres undefined) | 79µM* | i | ? | 11µM* | 24µM* | 17µM* | 3% | -6%
CCc1ccc([S+](=O)([O-])c2nnn3c2nc(NCCCOC)c2ccccc23)cc1 | -6% | nt | ? | nt | nt | nt | nt | nt
O=C(Nc1ccccc1)N1CCCC(C(=O)N2CCC(c3nc4ccncc4[nH]3)CC2)C1 (centres undefined) | -14% | nt | -24% | nt | nt | nt | nt | nt
COc1ccccc1C(=O)NC1CCN(c2cc(-c3ccc(Cl)cc3)[nH]n2)CC1 | ? | i | ? | -22% | nt | nt | nt | nt
O=C1COc2ccc(OCc3cncs3)nc2CN1CCOc1ccccc1 | ? | i | ? | 32µM* | 40µM* | 31µM* | -2%[86.2 µM] | ?
O=C(Nc1ccccc1)c1cc2n(n1)CC(c1ccc(Br)cc1)OC2 (centres undefined) | ? | i | ? | 18µM* | 27µM* | ? | -14% | ?
O=C(Cc1ccc(Cl)cc1)N1C[C@@H](CN2CCCCC2)[C@@H](CO)C1 | -8% | i | 1% | 15% | nt | nt | nt | nt
CC(C)N1C(=O)CO[C@H]2CCN(Cc3ccccc3)CC[C@@H]21 | ? | i | ? | ? | nt | nt | nt | nt
Cc1ccccc1C(=O)N1CCC(Cc2nc(-c3ccccc3)no2)CC1 | ? | i | ? | 8.9µM* | 11µM* | 17µM* | -3% | 11µM*
